# Measurements from article PMC7862700, “An all-to-all approach to the identification of sequence-specific readers for epigenetic DNA modifications on cytosine”.
# Assays:
# Assay in all cases: DAPPL (digital affinity profiling via proximity ligation, sequencing); 10 mM Tris-HCl pH 7.5, 50 mM NaCl, 1 mM DTT, 4% glycerol, room temperature, 30 min; GST-TFs on glutathione beads, 16-mer random dsDNA library, 0.1% formaldehyde crosslink after washing; high values mean tight binding
# Conditions in all cases: protein: recombinant; tags: N-terminal GST; dsDNA, one strand shown
# ELK1 = target: T1, ELK1 (Homo sapiens, UniProt P19419 1-428)
# T1 sequence: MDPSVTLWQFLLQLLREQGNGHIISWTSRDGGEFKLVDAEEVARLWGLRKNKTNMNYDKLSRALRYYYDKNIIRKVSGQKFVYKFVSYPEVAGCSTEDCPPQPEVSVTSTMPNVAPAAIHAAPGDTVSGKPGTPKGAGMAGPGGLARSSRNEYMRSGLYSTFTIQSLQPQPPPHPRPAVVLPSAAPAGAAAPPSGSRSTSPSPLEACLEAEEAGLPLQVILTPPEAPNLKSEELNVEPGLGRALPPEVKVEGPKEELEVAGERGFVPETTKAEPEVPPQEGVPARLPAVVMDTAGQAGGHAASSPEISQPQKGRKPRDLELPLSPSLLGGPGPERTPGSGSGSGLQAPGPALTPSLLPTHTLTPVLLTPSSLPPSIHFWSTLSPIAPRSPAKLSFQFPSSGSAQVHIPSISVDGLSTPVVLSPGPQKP
# In short: (§1)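 Yeast served to express human transcription factors as GST fusions, which were then captured on glutathione beads and labelled with DNA barcodes. Pooled with a tag-only sample, they were incubated with 200 nmole of a 16-mer random double-stranded DNA library for 30 min at room temperature in Tris/NaCl/DTT/glycerol buffer, washed, crosslinked with 0.1% formaldehyde, ligated by proximity, amplified by PCR and sequenced. Dividing each hexamer's read frequency for a factor by its frequency for the tag-only sample gives the binding signal.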
# GABPA = target: T2, GABPA (Homo sapiens, UniProt Q06546 1-454)
# T2 sequence: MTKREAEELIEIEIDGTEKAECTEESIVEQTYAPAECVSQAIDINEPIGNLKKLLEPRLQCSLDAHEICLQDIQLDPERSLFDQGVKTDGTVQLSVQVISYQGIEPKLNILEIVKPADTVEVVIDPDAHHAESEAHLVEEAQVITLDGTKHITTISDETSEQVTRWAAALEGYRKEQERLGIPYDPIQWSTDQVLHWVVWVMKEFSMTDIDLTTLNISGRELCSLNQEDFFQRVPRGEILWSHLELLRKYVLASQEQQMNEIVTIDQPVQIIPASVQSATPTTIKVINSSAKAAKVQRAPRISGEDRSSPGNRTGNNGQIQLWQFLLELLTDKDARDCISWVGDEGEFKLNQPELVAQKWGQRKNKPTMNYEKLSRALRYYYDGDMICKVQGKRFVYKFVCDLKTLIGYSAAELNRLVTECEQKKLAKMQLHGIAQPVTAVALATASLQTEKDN
# In short: as §1
# ELF1 = ELF1 (Homo sapiens, UniProt P32519 1-619)
# ELF1, sequence (P32519 whole entry): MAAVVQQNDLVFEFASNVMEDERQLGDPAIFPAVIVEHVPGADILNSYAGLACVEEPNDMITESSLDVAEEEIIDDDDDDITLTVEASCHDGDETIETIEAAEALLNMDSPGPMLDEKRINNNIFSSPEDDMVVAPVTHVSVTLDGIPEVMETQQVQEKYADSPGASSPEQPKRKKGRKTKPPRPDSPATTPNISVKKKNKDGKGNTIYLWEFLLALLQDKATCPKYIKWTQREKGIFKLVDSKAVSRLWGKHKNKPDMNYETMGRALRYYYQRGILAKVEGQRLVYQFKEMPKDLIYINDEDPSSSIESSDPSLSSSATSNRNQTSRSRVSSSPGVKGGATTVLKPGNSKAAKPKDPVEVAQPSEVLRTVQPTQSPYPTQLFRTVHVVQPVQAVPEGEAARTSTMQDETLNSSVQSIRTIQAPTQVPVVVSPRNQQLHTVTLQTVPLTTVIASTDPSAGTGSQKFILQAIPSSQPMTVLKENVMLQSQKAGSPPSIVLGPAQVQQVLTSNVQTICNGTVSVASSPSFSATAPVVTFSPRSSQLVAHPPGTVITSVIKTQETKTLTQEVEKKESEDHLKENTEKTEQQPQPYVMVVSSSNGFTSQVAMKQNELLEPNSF
# In short: as §1
# EHF = target: T3, EHF (Homo sapiens, UniProt Q9NZC4 1-300)
# T3 sequence: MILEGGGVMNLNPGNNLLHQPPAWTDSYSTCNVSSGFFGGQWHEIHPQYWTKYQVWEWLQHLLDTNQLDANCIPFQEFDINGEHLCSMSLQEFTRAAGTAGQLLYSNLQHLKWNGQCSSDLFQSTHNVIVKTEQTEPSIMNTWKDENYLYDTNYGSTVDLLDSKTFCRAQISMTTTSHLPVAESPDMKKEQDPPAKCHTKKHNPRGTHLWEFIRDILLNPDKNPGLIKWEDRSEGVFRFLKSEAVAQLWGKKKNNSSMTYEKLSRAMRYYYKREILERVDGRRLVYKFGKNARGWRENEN
# In short: as §1
# SPIB = SPIB (Homo sapiens, UniProt Q01892 1-262)
# SPIB, sequence (Q01892 whole entry): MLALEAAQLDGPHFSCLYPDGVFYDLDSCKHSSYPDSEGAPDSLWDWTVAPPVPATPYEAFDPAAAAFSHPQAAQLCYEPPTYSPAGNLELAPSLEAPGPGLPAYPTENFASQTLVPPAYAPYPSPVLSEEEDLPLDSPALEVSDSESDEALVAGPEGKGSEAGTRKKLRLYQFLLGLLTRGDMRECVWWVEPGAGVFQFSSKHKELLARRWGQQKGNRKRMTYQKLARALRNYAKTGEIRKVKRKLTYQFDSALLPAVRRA
# In short: as §1
# FEV = target: T4, FEV (Homo sapiens, UniProt Q99581 1-238)
# T4 sequence: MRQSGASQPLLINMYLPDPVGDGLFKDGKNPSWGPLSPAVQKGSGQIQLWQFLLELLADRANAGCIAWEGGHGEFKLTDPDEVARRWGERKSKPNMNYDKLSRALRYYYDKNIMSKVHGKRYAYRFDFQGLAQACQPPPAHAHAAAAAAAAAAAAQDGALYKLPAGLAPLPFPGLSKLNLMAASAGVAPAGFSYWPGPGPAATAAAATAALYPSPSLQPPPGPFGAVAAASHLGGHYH
# In short: as §1
# ETV5 = ETV5 (Homo sapiens, UniProt P41161 1-510)
# ETV5, sequence (P41161 whole entry): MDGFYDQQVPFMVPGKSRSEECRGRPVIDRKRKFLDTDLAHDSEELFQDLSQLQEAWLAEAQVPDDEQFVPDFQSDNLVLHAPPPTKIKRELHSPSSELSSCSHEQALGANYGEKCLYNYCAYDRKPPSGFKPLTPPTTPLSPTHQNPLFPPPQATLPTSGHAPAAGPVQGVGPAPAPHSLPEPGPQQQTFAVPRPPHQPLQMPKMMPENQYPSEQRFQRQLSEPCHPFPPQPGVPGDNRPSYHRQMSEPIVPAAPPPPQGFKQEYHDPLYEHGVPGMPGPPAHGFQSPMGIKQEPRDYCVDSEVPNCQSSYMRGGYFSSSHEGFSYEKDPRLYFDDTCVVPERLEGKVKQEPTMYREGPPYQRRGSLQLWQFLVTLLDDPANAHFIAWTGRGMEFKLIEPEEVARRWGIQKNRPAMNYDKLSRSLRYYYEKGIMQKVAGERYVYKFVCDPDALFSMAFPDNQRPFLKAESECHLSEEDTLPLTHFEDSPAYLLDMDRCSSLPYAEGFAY
# In short: as §1
# ELF4 = ELF4 (Homo sapiens, UniProt Q99607 1-663)
# ELF4, sequence (Q99607 whole entry): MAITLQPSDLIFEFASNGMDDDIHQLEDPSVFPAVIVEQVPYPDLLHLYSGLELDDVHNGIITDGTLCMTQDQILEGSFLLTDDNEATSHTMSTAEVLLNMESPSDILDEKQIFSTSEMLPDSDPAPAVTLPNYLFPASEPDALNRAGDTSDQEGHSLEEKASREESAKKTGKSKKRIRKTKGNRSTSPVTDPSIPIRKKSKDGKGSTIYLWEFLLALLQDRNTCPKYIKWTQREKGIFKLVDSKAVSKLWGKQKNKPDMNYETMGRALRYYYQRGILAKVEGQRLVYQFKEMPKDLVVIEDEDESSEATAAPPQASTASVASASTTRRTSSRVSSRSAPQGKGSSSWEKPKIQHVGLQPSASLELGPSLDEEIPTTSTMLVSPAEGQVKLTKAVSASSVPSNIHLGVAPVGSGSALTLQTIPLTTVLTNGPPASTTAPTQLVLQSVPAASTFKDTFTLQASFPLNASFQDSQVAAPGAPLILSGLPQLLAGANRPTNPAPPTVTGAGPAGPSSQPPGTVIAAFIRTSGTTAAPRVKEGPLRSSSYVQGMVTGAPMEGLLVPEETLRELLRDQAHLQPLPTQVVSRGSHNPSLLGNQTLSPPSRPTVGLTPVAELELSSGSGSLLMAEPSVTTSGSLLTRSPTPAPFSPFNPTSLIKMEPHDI
# In short: as §1
# ELK4 = target: T5, ELK4 (Homo sapiens, UniProt P28324-2 1-405)
# T5 sequence: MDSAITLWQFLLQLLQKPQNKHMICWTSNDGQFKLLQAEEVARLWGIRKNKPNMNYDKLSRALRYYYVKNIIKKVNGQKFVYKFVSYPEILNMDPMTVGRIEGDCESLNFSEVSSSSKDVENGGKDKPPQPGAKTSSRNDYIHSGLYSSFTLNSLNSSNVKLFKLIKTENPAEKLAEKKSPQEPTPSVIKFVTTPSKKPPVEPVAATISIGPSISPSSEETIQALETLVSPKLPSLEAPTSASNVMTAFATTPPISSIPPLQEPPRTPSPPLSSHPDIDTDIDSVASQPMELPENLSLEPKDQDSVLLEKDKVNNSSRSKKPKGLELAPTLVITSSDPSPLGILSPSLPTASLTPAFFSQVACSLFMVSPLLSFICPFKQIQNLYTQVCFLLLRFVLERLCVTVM
# In short: as §1
sequence,measurement,setting,value
TTGTCA,binding signal,ELK1,"1.04 fold enrichment (6-mer frequency, TF over GST control)"
same,binding signal,GABPA,"1.08 fold enrichment (6-mer frequency, TF over GST control)"
same,binding signal,ELF1,"1.13 fold enrichment (6-mer frequency, TF over GST control)"
same,binding signal,EHF,"1.11 fold enrichment (6-mer frequency, TF over GST control)"
same,binding signal,SPIB,"1.21 fold enrichment (6-mer frequency, TF over GST control)"
same,binding signal,FEV,"1.06 fold enrichment (6-mer frequency, TF over GST control)"
same,binding signal,ETV5,"1.05 fold enrichment (6-mer frequency, TF over GST control)"
same,binding signal,ELF4,"1.14 fold enrichment (6-mer frequency, TF over GST control)"
same,binding signal,ELK4,"1.21 fold enrichment (6-mer frequency, TF over GST control)"
